The record followed here is PubChem BioAssay (NCI).

About 79,000 compounds went through this panel and 15% of them were active in at least one assay; those are over-represented in the sample as a whole. Values without a mark were called inactive. The source made the active and inactive calls. No stated cut-off is given here; in the data, active means growth inhibition above about 70%; inactive means the rest. Where a SMILES comes first, the peptide text is derived from it. The star is where a group is joined. Trt = c1ccc(C(c2ccccc2)(c2ccccc2)*)cc1; Cbz = O=C(OCc1ccccc1)*

The first assay in a line: NCI Yeast Anticancer Drug Screen. Data for the sgs1 mgt1 strain (AID 161).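 Further: 0% = growth of cultures given vehicle only.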 Particulars: S. cerevisiae sgs1 mgt1 strain, at 50.0 µM, active compounds read high. In short, it runs like this:
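Genetically altered yeast, compound exposure, growth inhibition relative to vehicle.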
For `N=C(N)SCCC(=O)O`, the growth inhibition is -39.7%.

Take `COC(=O)C(CO)NC(=O)C(CSC(c1ccccc1)(c1ccccc1)c1ccccc1)NC(=O)OCc1ccccc1` (stereo not given) (Cbz-Cys(Trt)-Ser-OMe; configuration not given here): the growth inhibition was 78.8% (active).

On to `CC1(C)N=C(N)N=C(N)N1c1cccc(OCCCOc2ccc([N+](=O)[O-])cc2)c1`, for which the growth inhibition is -17.1%.

Turning to `CCN(CC)CCN(CC)CC(=O)Nc1ccccc1Cl`, the growth inhibition is -1.65%.

As to `O=c1[nH]c(N2CCN(c3ccccc3)CC2)nc2cc3ccccc3cc12`, the growth inhibition is -13.6%.

Take `c1ccc(-c2cnc(C3CCCCC3)o2)cc1`: the growth inhibition was 14.8%.

Turning to `C[N+](C)(C)C=Nc1cccc2c1CCCC2`, the growth inhibition is -26.4%.

Turning to `COc1ncnc2c(NC3OC(CO)C(O)C3O)ncnc12` (stereo not given), the growth inhibition was -5.4%.

For `Cn1c2cc(Cl)c(Cl)cc2nc2cc3c(cc21)c(Cl)c(=O)c1cc2cc(Cl)c(Cl)cc2cc13`, the growth inhibition is 11.3%.

Consider `CN1C=C([N+](=O)[O-])C(N2CCOCC2)C1N1CCOCC1` (stereo not given), for which the growth inhibition was -3.5%.

In the case of `O=C1NCC(c2ccccc2)(C2CC2)O1` (stereo not given), the growth inhibition was -13.3%.

As to `CCOC(=O)c1noc(Oc2ccc(Cl)cc2Cl)n1`, the growth inhibition was -10.8%.

Consider `CCCN(CCC)C(=S)S`, for which the growth inhibition was 54.1%.

Turning to `CSc1ncnc2c1ccn2C1OC(COP(=O)(O)O)C(O)C1O` (stereo not given), the growth inhibition is -3.4%.

In the case of `O=C(O)c1c(Br)c(Br)c(Br)c(Br)c1C(=O)Nc1ccc([N+](=O)[O-])cc1`, the growth inhibition was 3.35%.

Take `Cc1ccc(N2C(=O)CSC2=S)cc1F`: the growth inhibition was 47.4%.

Take `Cc1ccc(C#N)c2c1CCC2`: the growth inhibition was 3.05%.

As to `CCOC(=O)/C=C/C(=O)OCC`, the growth inhibition was -4.8%.

`COc1ccc(C(=O)C(CO)Oc2ccccc2OC)cc1OC` (stereo not given): the growth inhibition is -20.2%.

As for `O=C(O)CCC(=O)Nc1cc(C(F)(F)F)ccc1Cl`, the growth inhibition was 7.8%.

As to `Clc1ccc(OCc2nnc3n2N=C(c2ccc(Br)cc2)CS3)cc1`, the growth inhibition was 8.8%.

For the compound `CC(C)C(=O)C(F)(F)F`, the growth inhibition is -21.3%.

On to `O=C(OC1C#CCSCC#C/C=C\1)c1ccc2c(c1)C(=O)c1ccccc1C2=O` (stereo not given), for which the growth inhibition was -53.2%.

`Cc1ccc2c(c1)Nc1ccccc1P2(=O)O`: the growth inhibition was -40%.

For the compound `NC(=O)SCC(=O)Nc1ccc2cccc3c2c1CC3`, the growth inhibition was 80% (active).

Consider `CC1=CCC(CC(=O)O)C1(C)C` (stereo not given), for which the growth inhibition was -2.85%.

`O=C(NC(c1ccccc1)C(O)c1ccccc1)C(Cl)Cl` (stereo not given): the growth inhibition was -1.95%.

Take `O=C1c2ccccc2C(=O)c2c1cc1c(c2O)OCO1`: the growth inhibition is 20.1%.

For `CCCCCCCCCCCCC(F)C(=O)OCC1OC(n2cc(C)c(=O)[nH]c2=O)CC1N=[N+]=[N-]` (stereo not given), the growth inhibition was 36.4%.

In the case of `CN1C(C)(C)NC(=S)C1(C)C`, the growth inhibition is -5.5%.

With `NC(=S)N/N=C(\CCC(=O)Nc1ccccc1[N+](=O)[O-])CC(=O)c1ccco1`, the growth inhibition was -19.9%.

For `CC(C)(C)CC(C)(C)NS(=O)(=O)NC(C)(C)CC(C)(C)C`, the growth inhibition is -9.15%.

Consider `O=C(O)c1cccc(Br)c1[N+](=O)[O-]`, for which the growth inhibition is -26.6%.

As for `CC(=O)NC(CSCN(C)c1nc(N(C)C)nc(N(C)C)n1)C(=O)O` (stereo not given), the growth inhibition is 2.95%.

With `CN(C)CC1CCCCCCCCCC(CN(C)C)C1=O` (stereo not given), the growth inhibition is -11.3%.

For `CCCCCCC(=O)C(=O)O`, the growth inhibition is 35.5%.

For the compound `[N-]=[N+]=NC1(Cc2ccccc2)C(=O)Nc2ccccc2C1=O` (stereo not given), the growth inhibition was -19.4%.

As to `O=C(O)CCC1COc2ccccc2O1` (stereo not given), the growth inhibition was 0.8%.

For `O=C1NC(=O)C(F)(F)C1(F)F`, the growth inhibition was -6.45%.

On to `CC1(C)C/C(=C\c2ccc([N+](=O)[O-])cc2)C(=O)c2ccccc21`, for which the growth inhibition is 77.5% (active).

The nature of the next assay: NCI Yeast Anticancer Drug Screen. Data for the cln2 rad14 strain (AID 165).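 Further: 0% = growth equal to vehicle treated cultures.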 Particulars: S. cerevisiae cln2 rad14 strain, at 50.0 µM, active compounds read high. A digest of the protocol: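 Each compound was tested on cln2 rad14 yeast. Inhibition of growth was calculated against vehicle-exposed controls.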
Regarding `N=C(N)SCCC(=O)O`, the growth inhibition was -69.6%.

On to `COC(=O)C(CO)NC(=O)C(CSC(c1ccccc1)(c1ccccc1)c1ccccc1)NC(=O)OCc1ccccc1` (stereo not given) (Cbz-Cys(Trt)-Ser-OMe; configuration not given here), for which the growth inhibition was 78% (active).

`CC1(C)N=C(N)N=C(N)N1c1cccc(OCCCOc2ccc([N+](=O)[O-])cc2)c1`: the growth inhibition is -44.9%.

As for `CCN(CC)CCN(CC)CC(=O)Nc1ccccc1Cl`, the growth inhibition was 4.35%.

Turning to `O=c1[nH]c(N2CCN(c3ccccc3)CC2)nc2cc3ccccc3cc12`, the growth inhibition was -26.8%.

Consider `c1ccc(-c2cnc(C3CCCCC3)o2)cc1`, for which the growth inhibition was 10.2%.

With `C[N+](C)(C)C=Nc1cccc2c1CCCC2`, the growth inhibition is -7.05%.

Consider `COc1ncnc2c(NC3OC(CO)C(O)C3O)ncnc12` (stereo not given), for which the growth inhibition is 12.4%.

Take `Cn1c2cc(Cl)c(Cl)cc2nc2cc3c(cc21)c(Cl)c(=O)c1cc2cc(Cl)c(Cl)cc2cc13`: the growth inhibition was 25.9%.

`CN1C=C([N+](=O)[O-])C(N2CCOCC2)C1N1CCOCC1` (stereo not given): the growth inhibition was 3.1%.

In the case of `O=C1NCC(c2ccccc2)(C2CC2)O1` (stereo not given), the growth inhibition was -44.6%.

`CCOC(=O)c1noc(Oc2ccc(Cl)cc2Cl)n1`: the growth inhibition was -4.35%.

As for `CCCN(CCC)C(=S)S`, the growth inhibition is 32.7%.

In the case of `CSc1ncnc2c1ccn2C1OC(COP(=O)(O)O)C(O)C1O` (stereo not given), the growth inhibition is -2.45%.

Turning to `O=C(O)c1c(Br)c(Br)c(Br)c(Br)c1C(=O)Nc1ccc([N+](=O)[O-])cc1`, the growth inhibition is 4.75%.

For `Cc1ccc(N2C(=O)CSC2=S)cc1F`, the growth inhibition was 8.15%.

`Cc1ccc(C#N)c2c1CCC2`: the growth inhibition was -50%.

As to `CCOC(=O)/C=C/C(=O)OCC`, the growth inhibition was -2.55%.

With `COc1ccc(C(=O)C(CO)Oc2ccccc2OC)cc1OC` (stereo not given), the growth inhibition was 4.25%.

For `O=C(O)CCC(=O)Nc1cc(C(F)(F)F)ccc1Cl`, the growth inhibition is 25.1%.

Turning to `Clc1ccc(OCc2nnc3n2N=C(c2ccc(Br)cc2)CS3)cc1`, the growth inhibition was 7.05%.

For `CC(C)C(=O)C(F)(F)F`, the growth inhibition was 6.45%.

As to `O=C(OC1C#CCSCC#C/C=C\1)c1ccc2c(c1)C(=O)c1ccccc1C2=O` (stereo not given), the growth inhibition is -37%.

For the compound `Cc1ccc2c(c1)Nc1ccccc1P2(=O)O`, the growth inhibition is 37.6%.

Turning to `NC(=O)SCC(=O)Nc1ccc2cccc3c2c1CC3`, the growth inhibition is 61.6%.

`CC1=CCC(CC(=O)O)C1(C)C` (stereo not given): the growth inhibition is 4.3%.

Regarding `O=C(NC(c1ccccc1)C(O)c1ccccc1)C(Cl)Cl` (stereo not given), the growth inhibition is -4.65%.

Take `O=C1c2ccccc2C(=O)c2c1cc1c(c2O)OCO1`: the growth inhibition is -10.2%.

Take `CCCCCCCCCCCCC(F)C(=O)OCC1OC(n2cc(C)c(=O)[nH]c2=O)CC1N=[N+]=[N-]` (stereo not given): the growth inhibition is -14.8%.

With `CN1C(C)(C)NC(=S)C1(C)C`, the growth inhibition was 11.7%.

As for `NC(=S)N/N=C(\CCC(=O)Nc1ccccc1[N+](=O)[O-])CC(=O)c1ccco1`, the growth inhibition was 27.4%.

As for `CC(C)(C)CC(C)(C)NS(=O)(=O)NC(C)(C)CC(C)(C)C`, the growth inhibition was -57.3%.

`O=C(O)c1cccc(Br)c1[N+](=O)[O-]`: the growth inhibition is -36.1%.

For the compound `CC(=O)NC(CSCN(C)c1nc(N(C)C)nc(N(C)C)n1)C(=O)O` (stereo not given), the growth inhibition was 5.6%.

As for `CN(C)CC1CCCCCCCCCC(CN(C)C)C1=O` (stereo not given), the growth inhibition was -1.6%.

Take `CCCCCCC(=O)C(=O)O`: the growth inhibition is 3.65%.

For `[N-]=[N+]=NC1(Cc2ccccc2)C(=O)Nc2ccccc2C1=O` (stereo not given), the growth inhibition is 4.2%.

`O=C(O)CCC1COc2ccccc2O1` (stereo not given): the growth inhibition is -9.5%.

`O=C1NC(=O)C(F)(F)C1(F)F`: the growth inhibition is -1.1%.

With `CC1(C)C/C(=C\c2ccc([N+](=O)[O-])cc2)C(=O)c2ccccc21`, the growth inhibition is 40.3%.
